In PubChem BioAssay (EPA / NIEHS):
Activity calls are given as the source filed them. How the source made its calls: active means hit-call score of the fitted dose curve at least 0.9, where 1 is the maximum; inactive means score below 0.9.

How the values were obtained:
[1] = APR_HepG2_CellCycleArrest_24hr: Apredica 24-hour HepG2 Assay for Cell Cycle Arrest (AID 2282905); conditions: imaging, actives raise or lower the signal;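 further: cell cycle arrest scored as ratio of 2N to 4N nuclear DNA content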
Method in brief: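 Step one: dose HepG2 with test compounds, 0.39–200 uM, 0.5% DMSO, 24 hr. Step two: fix, permeabilize, stain nuclei with Hoechst 33342. Step three: image six fields per well at 20x, quantify DNA content, fit bidirectionally relative to DMSO.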

[2] = APR_HepG2_NuclearSize_24hr: Apredica 24-hour HepG2 Assay for Nuclear Size (AID 2282907); conditions: high-content imaging, actives raise or lower the signal
Method in brief: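 After fixation and permeabilization, 24-hr-treated HepG2 cells were stained with Hoechst 33342 and imaged on an ArrayScan (20x). Doses spanned 0.39–200 uM in duplicate. Nuclear diameter changes in either direction were fitted relative to 0.5% DMSO controls.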

[3] = APR_HepG2_CellLoss_24hr: Apredica 24-hour HepG2 Assay for Cell Loss (AID 2282908); conditions: high-content imaging;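 on AC50: fit in both directions so a hit may be cell loss or gain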
Method in brief: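 Duplicate wells received compound at ten concentrations (0.39–200 uM; final DMSO 0.5% v/v). After fixation with formaldehyde, nuclei stained with Hoechst 33342 were imaged at 20x. Loss or gain of cell count was fitted relative to DMSO controls.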

[4] = APR_HepG2_MicrotubuleCSK_24hr: Apredica 24-hour HepG2 Assay for Microtubule CSK Stabilty (AID 2282909); conditions: HepG2 microtubule cytoskeleton imaging, actives raise or lower the signal
Method in brief: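 Microtubule stability is scored from tubulin immunofluorescence in fixed HepG2 cells imaged at 20x. Cells receive ten compound concentrations up to 200 uM for 24 h; taxol and DMSO serve as positive and negative controls.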

[5] = APR_HepG2_MitoticArrest_24hr: Apredica 24-hour HepG2 Assay for Mitotic Arrest (AID 2282910); conditions: high-content imaging, actives raise or lower the signal
Method in brief: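 Treatment lasted 24 hr in the human HepG2 line at 0.39–200 uM, solvent held at 0.5% DMSO. Fixed cells were stained with Hoechst 33342 and anti-phospho-histone H3, imaged at 20x, and analysed by gain- or loss-of-signal fitting against DMSO.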

[6] = APR_HepG2_MitoMembPot_24hr: Apredica 24-hour HepG2 Assay for Mitochondrial Membrane Potential (AID 2282911); conditions: imaging, actives raise or lower the signal
Method in brief: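 Human hepatoma HepG2 cultures received ten compound concentrations up to 200 uM for 24 hr. Membrane-potential dye signal, captured by automated fluorescence microscopy, was scored for gain or loss against DMSO controls.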

[7] = APR_HepG2_MitoMass_24hr: Apredica 24-hour HepG2 Assay for Mitochondrial Mass (AID 2282912); conditions: high-content imaging, actives raise or lower the signal
Method in brief: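 Readout: fluorescence of MitoTracker Red CMXRos (250 nM, added 30 min pre-fixation) in fixed HepG2 cells imaged by HCS. Exposure lasted 24 hr at 0.39–200 uM; increases and decreases were both fitted relative to DMSO.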

[8] = APR_HepG2_p53Act_24hr: Apredica 24-hour HepG2 Assay for p53 Activation (AID 2282913); conditions: high-content imaging, actives raise or lower the signal;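 further: p53 protein immunofluorescence averaged per cell in HepG2 with Hoechst nuclei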
Method in brief: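 Automated fluorescence imaging quantifies p53 immunostaining in HepG2 cells after a 24 hr exposure (0.39–200 uM, duplicate, 0.5% DMSO). Nuclei are located by Hoechst 33342 staining.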

[9] = APR_HepG2_CellCycleArrest_72hr: Apredica 72-hour HepG2 Assay for Cell Cycle Arrest (AID 2282914); conditions: high-content imaging, actives raise or lower the signal
Method in brief: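 Cell cycle arrest in HepG2 was scored from nuclear DNA content after 72 hr compound treatment (0.39–200 uM). Activity, either gain or loss, was fitted against the DMSO baseline.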

[10] = APR_HepG2_CellLoss_72hr: Apredica 72-hour HepG2 Assay for Cell Loss (AID 2282915); conditions: high-content imaging
Method in brief: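 HepG2 cells were exposed for 72 hr to compounds at 0.39–200 uM (ten concentrations, duplicate) in 0.5% v/v final DMSO. Nuclei were stained with Hoechst 33342 after 3.7% formaldehyde fixation, imaged at 20x, and counted; fits bidirectional versus DMSO.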

Measured: AC50

ClC1=C(Cl)[C@]2(Cl)[C@@H]3[C@@H]4C[C@@H]([C@H]5O[C@@H]45)[C@@H]3[C@@]1(Cl)C2(Cl)Cl
active: [3] 31.6 µM | [9] 39.2 µM | [10] 34.4 µM
inactive: all other assays above

c1cc2ccc3cccc4ccc(c1)c2c34
active: [6] 92.1 µM
inactive: all other assays above

CO/C=C(/C(=O)OC)c1ccccc1COc1cccc(C(F)(F)F)n1
active: [3] 9.73 µM | [5] 16.8 µM | [6] 16.4 µM | [10] 3.39 µM
inactive: all other assays above

CC(C)C(=O)OCC(C)(C)C(OC(=O)C(C)C)C(C)C (stereo not given)
inactive: all assays above

Clc1ccc(Cl)cc1
inactive: all assays above

C1CC2OC2CC1C1CO1 (stereo not given)
inactive: all assays above

O=C(O)C(F)(F)C(F)(F)C(F)(F)C(F)(F)C(F)(F)F
inactive: all assays above

Cc1cc(-c2ccc(N)c(C)c2)ccc1N
active: [9] 66.7 µM
inactive: all other assays above

Cc1ccc(O)c(C)c1
inactive: all assays above

Cc1cc2c3c(c1)C(c1ccccc1)=N[C@@H](NC(=O)c1ccncc1)C(=O)N3CC2
active: [10] 90.9 µM
inactive: all other assays above

CCOC(=O)C(O)(c1ccc(Cl)cc1)c1ccc(Cl)cc1
active: [1] 54.1 µM | [2] 72.9 µM | [3] 72.3 µM | [4] 89.7 µM | [5] 70.5 µM | [6] 7.9 µM | [7] 59.5 µM | [8] 82.7 µM | [9] 44.7 µM | [10] 69.6 µM

C[C@]12CCC(=O)C=C1CC[C@@H]1[C@@H]2CC[C@]2(C)C(=O)CC[C@@H]12
inactive: all assays above

O=S(=O)(O)C(F)(F)C(F)(F)C(F)(F)C(F)(F)C(F)(F)C(F)(F)F
inactive: all assays above

O=C(O)C(F)(F)C(F)(F)C(F)(F)C(F)(F)C(F)(F)C(F)(F)C(F)(F)C(F)(F)C(F)(F)F
inactive: [1] | [4] | [6]
active: [2] 130 µM | [3] 108 µM | [5] 106 µM | [7] 109 µM | [8] 97.4 µM | [9] 66.8 µM | [10] 96 µM

Cc1ccccc1[N+](=O)[O-]
inactive: all assays above

O=NN(c1ccccc1)c1ccccc1
inactive: all assays above

O=C(N[C@H]1CN2CCC1CC2)c1cc2ccoc2cn1
active: [6] 0.0336 µM
inactive: all other assays above

CC(C)(O)C(=O)Nc1ccc([N+](=O)[O-])c(C(F)(F)F)c1
inactive: all assays above

c1ccc(-c2ccccc2)cc1
inactive: all assays above

CCOP(=S)(OCC)SCSC(C)(C)C
active: [6] 0.0494 µM
inactive: all other assays above

C=CC(N)=O
inactive: all assays above

Nn1cnnc1
inactive: all assays above

Nc1ccc(-c2ccc(N)cc2)cc1
active: [1] 100 µM | [8] 100 µM
inactive: all other assays above

Oc1ccc(C(c2ccc(O)cc2)(C(F)(F)F)C(F)(F)F)cc1
active: [10] 36.7 µM
inactive: all other assays above

Clc1ccc(C(c2ccccc2Cl)C(Cl)(Cl)Cl)cc1 (stereo not given)
inactive: [2] | [6]
active: [1] 52.2 µM | [3] 70.5 µM | [4] 74.4 µM | [5] 69.4 µM | [7] 65.7 µM | [8] 75.5 µM | [9] 24.6 µM | [10] 70.6 µM

ClC1=C(Cl)[C@]2(Cl)[C@@H]3[C@H]4C[C@H]([C@@H]5O[C@H]45)[C@@H]3[C@@]1(Cl)C2(Cl)Cl
active: [6] 59.3 µM
inactive: all other assays above

C=CC(=O)NCNC(=O)C=C
inactive: all assays above

N#Cc1ccc(N(CC(N)=O)CC(F)(F)F)cc1C(F)(F)F
inactive: all assays above

Cc1cccc([N+](=O)[O-])c1
inactive: all assays above
